Experimental data as given in PubChem BioAssay (NCATS).
Calls of active or inactive are those of the source. A call without a number means that no potency is given here. The call rests on the fitted dose curve; in most records, active means well fitted curve in the direction sought with a large enough effect; inconclusive means small, poorly fitted or top-dose-only effect, or another doubt; inactive means no such curve, though single readings can be large or run the other way.

Assay: Validation qHTS assay for inhibitors of Activation Induced Cytidine Deaminase (AID): UDG Counterscreen signal (AID 1347427)
Details: biochemical UDG counterscreen, fluorescence signal; series mostly up to 115 µM
From the text: Assay Provider (PI) Patricia Gearhart Ph.D.
National Institute on Aging
National Institute of Health (NIH), Bethesda, MD
Assay Provider (PI) Rahul Kohli Ph.D.
Perelman School of Medicine
University of Pennsylvania, Philadelphia, PA
Activation-Induced Deaminase (AID) is a cytosine deaminase which converts cytosine into uracil within stretches of ssDNA. The presence of uracil in DNA initiates a cascade of mutagenic DNA repair to introduce point mutations and DNA double strand breaks. Specific targeting of AID to the immunoglobulin heavy chain loci (Igh) promotes mutagenesis in the antibody variable region for somatic hypermutation (SHM) or switch regions leading to class switch recombination (CSR). However, AID also plays a role in accumulating unnecessary mutations across the genome. Mis-targeting of AID results in the initiation of tumor development and leads to greater drug resistance among cancer cells when continually expressed. To identify an AID inhibitor, a small molecule library will be screened in collaboration with NCATS core facility at NIH. To confirm biological function, inhibitors will be examined in an in vitro murine B-cell activation assay and subsequent secondary validation screens. Top molecules will be further screened to identify inhibitory efficacy against a wild type primary splenocytes assay. Using these approaches, we hope to identify a small molecule with great efficacy and low toxicity for use as a molecular probe to further characterize AID's intricacies, or even as a therapeutic.
A FRET based analysis of cytosine deamination, was developed to identify potential inhibitors of AID catalytic activity. This screen has two signal output, Read 1 evaluates the AID inhibition response. The second readout (Read 2) evaluates UDG response and is uses as a counterscreen to exclude false positive inhibitors. Inhibition in AID and inactivity in the UDG signal is the desired outcome for this assay.
SEQUENCE No. (e.g., 1, 2, 3, etc.); […] (e.g., Cells, Incubation, Reagent, etc.); VALUE; DESCRIPTION
1a; Reagent; 3 uL; [4/3x] 1 uM AID/2.67 U/mL UDG
1b; Reagent; 3 uL; 2 U/mL UDG
1c; Reagent; 3 uL; 1 uM AID
2a; Compound; 46 nL; Follow-up plates (0.64 uM - 10 mM)
2b; Control; 46 nL; ATA ([…] - 10 mM)
3; Time; 10 min; incubation at room temperature
5; Time; 4 hr; incubation at room temperature
6; Reagent; 4 uL; [2x] 250 mM NaOH
7; Time; 15 sec; centrifuge at 1000 rpm
8; Time; 30 min; incubation at room temperature
9a; Detection; fluorescence (Read 1: AID); EnVision (PerkinElmer) plate reader, 540 excitation and 590 emission filters
9b; Detection; fluorescence (Read 2: UDG); EnVision (PerkinElmer) plate reader, 560 excitation and 665 emission filters
NOTES (numbers refer to sequence above)
1a; Reagents were dispensed in a medium-binding black solid-bottom Greiner plates (789176F) using a BioRptr liquid dispenser. Dispense 3 uL of [4/3x] 1 uM AID (provided by Kohli lab) and [4/3x] 2 U/mL UDG (NEB M0280L) into columns 1, 2, 5 to 48.
1b; Dispense 3 uL of [4/3x] 2 U/mL UDG into column 3.
1c; Dispense 3 uL of [4/3x] 1 uM AID into column 4.
2b; 10 mM Aurintricarboxylic Acid (Sigma A1895) (ATA, 8-point, n = 2, 1:2.5 dilution in column 2) double pin-transferred (Dip Factor = 2) using the Kalypsys (Wako USA) pintool equipped with a 1536 pinhead for a [final] range of 186 nM - 114 uM.
3; Room temperature incubation.
4; Dispense 1 uL of substrate mixture from the Kohli lab [4x] […] DJC20 and [4x] 250 nM DJC23 into columns 1 to 48 .
5; Room temperature incubation.
6; Dispense 4 uL of substrate mixture [2x] 250 mM NaOH into columns 1 to 48.
7; Centrifugation step to remove bubbles.
8; Room temperature incubation
9a; Fluorescence signal (column label AID) was read using the EnVision plate reader. Excitation filter = 540(8) nm, barcode = 311; Emission filter = 590(20) nm, barcode = 217; Mirror = D555, barcode = 405.
9b; Fluorescence signal (column label UDG) was read using the EnVision plate reader. […]

SMILES | Potency
Nc1ncnc2c1nc(Sc1ccc(Cl)cc1)n2[C@H]1OC2COP(=O)(O)O[C@@H]2C1O (stereo not given in full) | inactive
CCCn1c(=O)c2c(ncn2C)n(CCC)c1=O | inactive
COCc1nc2c([nH]1)c(=O)n(C)c(=O)n2CC(C)C | inactive
CNC(=O)c1cc2c(cn1)[nH]c1ccccc12 | inactive
COc1ccc2c(c1)c(CC(=O)O)c(C)n2C(=O)c1ccccc1 | inactive
COC(=O)[C@H](NC(=O)c1cc(-c2ccccc2)nc2ccccc12)c1ccccc1 | inactive
CC(C)(CO)Cc1cc(C(C)(C)C)c(O)c(C(C)(C)C)c1 | inactive
Cn1c(=O)c2[nH]c(-c3ccc(S(=O)(=O)O)cc3)nc2n(C)c1=O | inactive
O=C(O)C1=CCCNC1 | inactive
COc1cc(CC(=O)O)ccc1O | inactive
NCCCNCCCCNCCCN | inactive
[Li+] | inactive
CCCn1c(=O)c2[nH]c(C3CCCC3)nc2n(CCC)c1=O | inactive
CC(=O)NNC(=O)N1Cc2ccccc2Oc2ccc(Cl)cc21 | inactive
O=C(O)c1cc2cc(F)ccc2[nH]1 | inactive
CC(=O)[C@H]1CCC2C3CC=C4C[C@@H](OS(=O)(=O)O)CC[C@]4(C)C3CC[C@@]21C (stereo not given in full) | inactive
COC(=O)C(C)(N)Cc1ccc(O)cc1 (stereo not given) | inactive
C=C1C[C@@]23CC[C@H]4[C@@](C)(CCC[C@@]4(C)C(=O)OC4OC(CO)C(O)C(O)C4O)[C@@H]2CC[C@]1(OC1OC(CO)C(O)C(O)C1OC1OC(CO)C(O)C(O)C1O)C3 (stereo not given in full) | inactive
C[C@]12C=CC(=O)C=C1CC[C@@H]1C2=CC[C@]2(C)[C@@H](C(=O)CN3CCN(c4cc(N5CCCC5)nc(N5CCCC5)n4)CC3)CC[C@@H]12 | inactive
CC(N)(Cc1ccc(O)c(O)c1)C(=O)O (stereo not given) | inactive

SMILES | Potency
O=c1onc2cnc3ccccc3n12 | inactive
COc1ccc(NC(=O)c2ccc(-c3ccc(-c4noc(C)n4)cc3C)cc2)cc1N1CCN(C)CC1 | inactive
CN1CC(O)C(O)C(O)C1CO (stereo not given) | inactive
O=c1ccc2c(OCCCCc3ccccc3)c3ccoc3cc2o1 | inactive
COc1ccc(C(=O)NCc2cccnc2)cc1C(=O)NCc1cccnc1 | inactive
CCCCCCCCCCCCCCSCC(=O)O | inactive
O=c1[nH]c2cc(Cl)ccc2c(O)c1-c1ccc(Oc2ccccc2)cc1 | inactive
Cc1ccccc1/C=C/C1=NCCN1 | inactive
NC(N)=[N+]1CCc2ccccc2C1 | inactive
CCSC(=N)N | inactive
O=c1cc(-c2ccccc2F)[nH]c2cc3c(cc12)OCO3 | inactive
COc1ccccc1N1CCN(CCCCN2C(=O)c3ccccc3C2=O)CC1 | inactive
OCC1NCC(O)C(O)C1O (stereo not given) | inactive
Nc1ccc(CCNc2ncnc3c2ncn3C2OC(CO)C(O)C2O)cc1 (stereo not given) | inactive
NCC(O)c1ccc(O)c(O)c1 (stereo not given) | inactive
COC(=O)C1=C(C)NC(C)=C([N+](=O)[O-])C1c1ccccc1C(F)(F)F (stereo not given) | inactive
NC1C=CC=C(C(=O)O)C1 (stereo not given) | inactive
O=C1C2C=CC=CC2=NC(=S)N1CCN1CCC(=C(c2ccc(F)cc2)c2ccc(F)cc2)CC1 (stereo not given) | inactive
Nc1ccc2c3c(cccc13)C(=O)NC2=O | inactive
CN1CCN(c2nc3cc(C(F)(F)F)ccc3n3cccc23)CC1 | inactive
